# According to PubChem BioAssay:
# Unmarked numbers belong to inactive results. The source made the active and inactive calls.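 How the source made its calls: active means compounds whose cell count with miR-34 switched on is under 0.7 times the count with it off; inactive means the rest.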
# Test: sensitizers of A549 cells to miR-34 induction, primary screen, imaging, A549 dox-inducible miR-34, nuclei and caspase counts (AID 1347080); further: test concentration not given here
# Conditions: A549 miR-34 inducible, Hoechst nuclei count, 48 h; hits give low values; cell number ratio, induced over uninduced
row,SMILES,fold change
1,CCCCC/C=C\C/C=C\C/C=C\C/C=C\CCCC(=O)NC[C@H](C)O,0.983
2,C=C(C)[C@@H]1CCC(C)=C[C@H]1c1c(O)cc(O)cc1CCCCC,0.914
3,N[C@H]1C[C@@H]1c1ccccc1,0.985
4,c1cc2ccsc2c(N2CCNCC2)n1,0.937
5,CCCCC/C=C\C/C=C\C/C=C\C/C=C\CCCC(=O)NC1CC1,1.01
6,C=C(C)[C@@H]1CCC(C)=C[C@H]1c1c(OC)cc(CCCCC)cc1OC,0.935
7,COc1cc(CNC(=O)CCCCCCC(C)C)c(I)cc1O,1.02
8,CCCCCCCC/C=C\CCCCCCCC(=O)N[C@H](C)CO,0.925
9,CN=C(NS(=O)(=O)c1ccc(Cl)cc1)N1C[C@@H](c2ccccc2)C(c2ccc(Cl)cc2)=N1,0.663 (active)
10,C=C(C)[C@@H]1CCC(C)=C[C@H]1C1=C(O)C(=O)C(CCCCC)=CC1=O,1.08
11,CCCCC/C=C\C/C=C\C/C=C\C/C=C\CCCC(=O)NCCCC(=O)O,0.955
12,CCCCC/C=C\C/C=C\C/C=C\C/C=C\CCCC(=O)Nc1cccc([N+](=O)[O-])c1,0.95
13,CCCN(CCCN)N(O)N=O,1.05
14,CCCCC/C=C\C/C=C\C/C=C\C/C=C\CCCC(=O)NCC(O)CC(=O)O (configuration not stated),1.07
15,CCN1C[C@@]2(COC)C3[C@@H](OC)[C@H]4[C@H]1C3([C@@H]1C[C@@]3(O)[C@H](OC(=O)c5ccccc5)[C@@H]1[C@]4(OC(C)=O)[C@@H](O)[C@@H]3OC)[C@H](OC)C[C@H]2O,0.989
16,COC(C/C=C/C=C/CC/C=C\CC(C)/C=C\C(=C/C(=O)O)CC(=O)O)/C(C)=C\C=C(/C)C(=O)O (configuration not stated),0.975
17,CCCCC/C=C\C/C=C\C/C=C\C/C=C\CCCC(=O)N[C@@H](C)CO,1.04
18,CCCCCCCCCC(=O)OC[C@H](COP(=O)([O-])OCC[N+](C)(C)C)OC(=O)CCCCCCCCC,0.907
19,CCCCC/C=C\C/C=C\C/C=C\C/C=C\CCCC(=O)Nc1cccc(O)c1,0.942
20,O=C(NCCN1CCC2(CC1)C(=O)NCN2c1ccccc1)c1ccc2ccccc2c1,0.966
21,CCCCC/C=C\C/C=C\C/C=C\C/C=C\CCCC(=O)Nc1ccc2c(C)cc(=O)oc2c1,0.937
22,COc1cc(/C=C\c2ccc(OC)c(O)c2)cc(OC)c1,0.917
